# Source: PubChem BioAssay
# Calls of active or inactive are those of the source.
# Key:
# Albumin (Bos taurus) = Albumin (Bos taurus) (UniProt P02769); assay: bovine serum albumin binders on microarray, profiling panel, artefact control for SMM control protein annotation, biochemical, small-molecule microarray, Alexa647 label, 635/667 nm fluorescence (AID 1118); settings: BSA-A647 binding, fluorescence 635 nm, higher = more signal;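 note: score merges 667 nm emission intensity and signal-to-noise per printed compound spot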
# [1] = small-molecule microarray binders of probe aXIP, primary screen, biochemical, NeuroSMM set, 635/667 nm fluorescence (AID 1119); settings: higher = more signal, called active from +8 up or from −8 down;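 note: probe is the protein aXip251-270 applied at 1 µg/mL to compound-printed slides; binding of probe to printed compounds measured as 667 nm fluorescence plus signal to noise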
# [2] = small-molecule binders of probe aNOTCH3, primary screen, biochemical, small-molecule microarray, 635/667 nm fluorescence (AID 1120); settings: higher = more signal;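 note: probe is a biotin-tagged antibody raised against NOTCH3 rather than NOTCH3 protein; score merges spot fluorescence near 667 nm with spot signal to noise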
# [3] = small-molecule binders of probe aNOTCH2, primary screen, biochemical, small-molecule microarray, 635/667 nm fluorescence (AID 1121); settings: higher = more signal;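 note: score merges feature fluorescence read at 667 nm with its signal to noise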
# [4] = molecular target: Carbonic anhydrase 2 (Homo sapiens) (UniProt P00918); assay: CAII small-molecule binders, profiling panel, biochemical, small-molecule microarray, Alexa647-labelled CAII (AID 1122); settings: CAII-A647 binding fluorescence, higher = more signal
# [5] = COS7 lysate on small-molecule microarray, probe aHis, 635 nm (AID 1123); settings: COS7 cell lysate, fluorescence, higher = more signal;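 note: z-score combines 667nm fluorescence intensity with signal-to-noise per printed compound spot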
# [6] = compound binding in COS7 lysate, probe aLAP1, primary screen, cell lysate, small-molecule microarray (AID 1124); settings: probe aLAP1, fluorescence, higher = more signal;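 note: lysate comes from COS7 cells expressing LAP1 and is applied at 0.3 µg/mL; score merges spot fluorescence near 667 nm with signal-to-noise over triplicate slides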
# Sam68 (KHDRBS1) = assay: Sam68 small-molecule binders, primary screen, biochemical, small-molecule microarray, 635 nm fluorescence (AID 1125); settings: small-molecule microarray binding, higher = more signal;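 note: score merges 667 nm channel intensity with signal to noise over triplicate slides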
# [7] = system: Chordin-like protein 2 (CHRDL2); assay: CHRDL2 small-molecule binders, primary screen, biochemical, small-molecule microarray, 635 nm fluorescence (AID 1126); settings: small-molecule microarray binding, fluorescence 635 nm; higher = more signal;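 note: printed compound slides probed with Chrdl2 protein at 4 µg/mL for 1 h at 4 C; score merges 667 nm emission intensity with signal to noise over three replicate slides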
# [8] = molecular target: Concanavalin-A (Canavalia ensiformis) (UniProt P02866); assay: ConA small-molecule binders, primary screen, artefact control for SMM control protein annotation, biochemical, small-molecule microarray, Alexa647 label, 635 nm (AID 1127); settings: ConA-A647 binding fluorescence, higher = more signal;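 note: z combines 667 nm emission intensity with signal-to-noise across three replicate slides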
# [9] = anti-His antibody binders, primary screen, artefact control for SMM control protein annotation, biochemical, small-molecule microarray, 635 nm fluorescence (AID 1128); settings: anti-His Alexa647 antibody binding, higher = more signal;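 note: score merges feature fluorescence with signal-to-noise for each printed compound spot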
# [10] = system: Human papillomavirus type 1a E7 protein (residues 1-88); assay: HPV1a E7 small-molecule binders, primary screen, biochemical, small-molecule microarray, residues 1-88, 635 nm (AID 1129); settings: small-molecule microarray binding, fluorescence 635 nm; higher = more signal
# [11] = molecular target: Focal adhesion kinase 1 (Homo sapiens) (UniProt Q05397); assay: small-molecule microarray binders of FAK, primary screen, biochemical, 635/667 nm fluorescence, BSA, DTT (AID 1130); settings: PTK2 binding, 635 nm fluorescence, higher = more signal;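 note: composite of spot emission at 667 nm and signal to noise over triplicate slides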
# [12] = system: Fibrinogen (Alexa647-labelled); assay: fibrinogen binders on compound microarrays, profiling panel, artefact control for SMM control-protein annotation, biochemical, small-molecule microarray, 635/667 nm fluorescence (AID 1131); settings: fibrinogen-A647 binding fluorescence, higher = more signal;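 note: z-score merges 667 nm fluorescence with per-spot signal-to-noise over triplicate slides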
# [13] = molecular target: Follistatin (Homo sapiens) (UniProt P19883); assay: follistatin binders on small-molecule microarrays, primary screen, biochemical, small-molecule microarray, 635/667 nm fluorescence (AID 1132); settings: FST binding, 635 nm fluorescence, higher = more signal
# [14] = molecular target: Fibroblast growth factor 2 (Homo sapiens) (UniProt P09038); assay: FGF2 binders on small-molecule microarrays, primary screen, biochemical, small-molecule microarray, 635/667 nm fluorescence (AID 1133); settings: small-molecule microarray binding, FGF2, fluorescence 635/667; higher = more signal
# [15] = mitochondrial membrane potential change in A549 cells, profiling panel, cell-based, JC-1 fluorescence, basal, 24 h, 100 nL (AID 1138); settings: higher = more signal;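 note: A549 lung adenocarcinoma cells under basal conditions with no added stimulus; test concentration not given here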
# Lefty1 = Lefty1 binders on small-molecule microarrays, primary screen, biochemical, small-molecule microarray, 635/667 nm fluorescence (AID 1139); settings: small-molecule microarray binding, fluorescence 635/667; higher = more signal
# [16] = system: wheat germ agglutinin (Triticum aestivum), Alexa647-labelled; assay: wheat germ agglutinin binders on compound microarrays, profiling panel, artefact control for SMM control-protein annotation, biochemical, small-molecule microarray, 635/667 nm fluorescence (AID 1140); settings: WGA-A647 binding, 635 nm fluorescence, higher = more signal;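 note: score merges 667 nm feature emission with signal to noise over triplicate slides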
# [17] = molecular target: Luciferin 4-monooxygenase (Photinus pyralis) (UniProt P08659); assay: firefly luciferase enzyme inhibitors, primary screen, biochemical, luminescence, purified enzyme, 2006 set (AID 1141); settings: SteadyGlo luminescence, 30 min, higher = more signal, called active from +8 up or from −8 down;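 note: cell-free assay with purified firefly luciferase at 100 ng per well in PBS; test concentration not given here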
# Chain of Luciferin 4-monooxygenase (Photinus pyralis) (P08659 whole entry, looked up): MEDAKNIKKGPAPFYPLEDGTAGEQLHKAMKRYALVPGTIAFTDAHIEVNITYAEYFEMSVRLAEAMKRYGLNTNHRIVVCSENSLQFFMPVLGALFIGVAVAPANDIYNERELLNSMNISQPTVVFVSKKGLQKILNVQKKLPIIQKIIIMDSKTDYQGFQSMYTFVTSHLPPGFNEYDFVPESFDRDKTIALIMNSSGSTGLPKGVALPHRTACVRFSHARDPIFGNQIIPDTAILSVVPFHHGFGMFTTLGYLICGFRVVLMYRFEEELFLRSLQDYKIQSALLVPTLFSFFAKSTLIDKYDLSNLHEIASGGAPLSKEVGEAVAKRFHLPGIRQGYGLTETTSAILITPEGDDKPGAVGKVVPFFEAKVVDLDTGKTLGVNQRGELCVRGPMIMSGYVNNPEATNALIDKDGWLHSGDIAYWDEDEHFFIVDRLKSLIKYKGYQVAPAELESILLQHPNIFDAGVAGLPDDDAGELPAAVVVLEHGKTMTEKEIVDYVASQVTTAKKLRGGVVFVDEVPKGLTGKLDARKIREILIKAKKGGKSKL
# Chain of Concanavalin-A (Canavalia ensiformis) (P02866 whole entry, looked up): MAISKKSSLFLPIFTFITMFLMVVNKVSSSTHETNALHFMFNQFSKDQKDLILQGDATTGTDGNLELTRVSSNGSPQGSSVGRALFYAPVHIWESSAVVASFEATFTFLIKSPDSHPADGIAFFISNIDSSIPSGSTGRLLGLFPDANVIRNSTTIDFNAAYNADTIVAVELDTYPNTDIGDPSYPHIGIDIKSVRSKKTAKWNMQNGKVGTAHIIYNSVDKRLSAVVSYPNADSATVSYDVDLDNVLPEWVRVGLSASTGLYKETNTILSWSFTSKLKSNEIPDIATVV
# Chain of Albumin (Bos taurus) (P02769 whole entry, looked up): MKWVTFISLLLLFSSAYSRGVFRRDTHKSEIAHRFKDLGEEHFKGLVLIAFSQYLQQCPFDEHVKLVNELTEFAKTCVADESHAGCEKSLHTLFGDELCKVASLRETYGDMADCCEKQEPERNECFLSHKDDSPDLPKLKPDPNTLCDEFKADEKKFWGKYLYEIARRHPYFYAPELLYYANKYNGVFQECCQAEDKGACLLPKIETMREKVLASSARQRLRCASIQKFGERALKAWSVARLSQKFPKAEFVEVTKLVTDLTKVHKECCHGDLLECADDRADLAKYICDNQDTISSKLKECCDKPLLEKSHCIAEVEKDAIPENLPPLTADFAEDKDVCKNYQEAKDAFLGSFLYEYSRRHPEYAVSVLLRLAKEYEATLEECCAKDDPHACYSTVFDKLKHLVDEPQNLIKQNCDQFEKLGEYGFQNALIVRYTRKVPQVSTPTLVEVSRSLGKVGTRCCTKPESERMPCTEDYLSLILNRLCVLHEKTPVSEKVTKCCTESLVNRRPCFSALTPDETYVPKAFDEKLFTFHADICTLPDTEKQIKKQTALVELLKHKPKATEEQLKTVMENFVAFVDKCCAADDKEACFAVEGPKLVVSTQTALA
# Chain of Follistatin (Homo sapiens) (P19883 whole entry, looked up): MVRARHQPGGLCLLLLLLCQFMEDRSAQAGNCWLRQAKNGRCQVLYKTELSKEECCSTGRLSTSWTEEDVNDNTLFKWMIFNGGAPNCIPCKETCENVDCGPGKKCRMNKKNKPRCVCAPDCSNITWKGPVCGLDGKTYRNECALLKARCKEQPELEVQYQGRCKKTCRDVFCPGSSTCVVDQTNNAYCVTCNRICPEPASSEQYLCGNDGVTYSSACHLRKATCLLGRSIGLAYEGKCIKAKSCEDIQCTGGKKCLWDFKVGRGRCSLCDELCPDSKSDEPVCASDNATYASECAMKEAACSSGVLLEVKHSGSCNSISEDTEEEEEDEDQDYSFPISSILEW
# Chain of Fibroblast growth factor 2 (Homo sapiens) (P09038 whole entry, looked up): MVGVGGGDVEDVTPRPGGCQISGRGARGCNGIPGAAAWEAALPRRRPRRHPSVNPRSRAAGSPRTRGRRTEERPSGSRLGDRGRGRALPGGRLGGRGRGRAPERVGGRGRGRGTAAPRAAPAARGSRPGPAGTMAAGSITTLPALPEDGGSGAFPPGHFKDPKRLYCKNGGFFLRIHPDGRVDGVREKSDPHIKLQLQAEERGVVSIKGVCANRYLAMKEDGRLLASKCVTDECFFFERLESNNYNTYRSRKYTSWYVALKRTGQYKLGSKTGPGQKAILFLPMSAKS
# Chain of Focal adhesion kinase 1 (Homo sapiens) (Q05397 whole entry, looked up): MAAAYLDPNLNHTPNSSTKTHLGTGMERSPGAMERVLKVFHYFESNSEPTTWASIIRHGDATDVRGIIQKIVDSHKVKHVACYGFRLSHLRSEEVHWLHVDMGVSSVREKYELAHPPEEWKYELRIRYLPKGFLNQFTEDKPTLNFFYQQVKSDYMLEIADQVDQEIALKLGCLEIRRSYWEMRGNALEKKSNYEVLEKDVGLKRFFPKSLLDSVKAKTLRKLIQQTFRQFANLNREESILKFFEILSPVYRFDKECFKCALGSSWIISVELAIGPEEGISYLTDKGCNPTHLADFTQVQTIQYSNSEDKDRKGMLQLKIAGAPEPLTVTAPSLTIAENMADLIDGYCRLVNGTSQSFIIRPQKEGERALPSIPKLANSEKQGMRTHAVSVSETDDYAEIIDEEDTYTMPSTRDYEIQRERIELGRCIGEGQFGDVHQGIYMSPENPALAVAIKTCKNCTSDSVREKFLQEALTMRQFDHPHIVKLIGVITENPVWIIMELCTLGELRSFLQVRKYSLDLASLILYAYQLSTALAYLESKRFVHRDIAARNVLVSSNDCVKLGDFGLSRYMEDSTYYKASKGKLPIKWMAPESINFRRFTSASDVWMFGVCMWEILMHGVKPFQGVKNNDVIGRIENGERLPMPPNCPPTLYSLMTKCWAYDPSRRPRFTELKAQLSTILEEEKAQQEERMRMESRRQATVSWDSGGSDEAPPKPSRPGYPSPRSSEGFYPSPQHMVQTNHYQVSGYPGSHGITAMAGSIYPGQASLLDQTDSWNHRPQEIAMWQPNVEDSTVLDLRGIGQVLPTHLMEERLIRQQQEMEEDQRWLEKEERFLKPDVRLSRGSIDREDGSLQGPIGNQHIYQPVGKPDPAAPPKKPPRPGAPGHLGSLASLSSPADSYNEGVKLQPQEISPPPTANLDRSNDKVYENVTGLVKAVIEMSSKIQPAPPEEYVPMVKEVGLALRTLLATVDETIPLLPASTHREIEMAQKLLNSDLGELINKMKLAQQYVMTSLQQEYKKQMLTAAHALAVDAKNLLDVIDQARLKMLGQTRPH
SMILES,composite z-score (Albumin (Bos taurus)),composite Z-score [1],composite z-score [2],composite z-score [3],composite z-score [4],composite z-score [5],composite z-score [6],composite z-score (Sam68 (KHDRBS1)),composite z-score [7],composite z-score [8],composite z-score [9],composite z-score [10],composite z-score [11],composite z-score [12],composite z-score [13],composite z-score [14],z-score [15],composite z-score (Lefty1),composite z-score [16],z-score [17]
COC(=O)[C@]1(CO)N=C(c2ccc(OCCCO)cc2)O[C@@H]1c1ccccc1N=[N+]=[N-],-1.02,1.73 (inactive),-0.112,-0.0629,0.771,4.01,0.758,1.29,0.94,0.545,1.3,0.541,-0.277,0.633,1.43,1.6,0.299,0.83,-0.119,-1.64 (inactive)
CC(C)N1CC=CC23O[C@@H]4C=CCCOC(=O)C4[C@H]2C(=O)N(CCCCCCO)[C@@H]3C1=O (stereo not given in full),-0.176,0.0157 (inactive),-0.193,0.109,0.439,-0.425,0.753,-0.952,-1.71,-0.428,-0.112,-0.807,-0.268,-1.2,-0.851,-1.6,0.526,-0.187,-1.32,-0.127 (inactive)
CC(=O)OC[C@H]1O[C@H](CCON=C(C)CCC(=O)OC[C@H]2O[C@H](C#Cc3ccccc3)C=C[C@@H]2Oc2ccc(C)cc2)C=C[C@@H]1OC(C)=O,0.208,0.131 (inactive),0.0322,-0.204,-0.085,0.1,0.448,0.287,0.401,0.194,0.0004,0.125,0.369,0.185,0.496,0.592,-0.518,0.802,0.0698,0.54 (inactive)
COC(=O)CC=C[C@@H](C)[C@H](OC)c1ccccc1Br,-0.335,0.0948 (inactive),0.0985,-0.0684,-0.0896,-0.453,0.1,-0.0689,0.508,-0.24,-0.457,0.0434,-0.0378,-0.47,0.209,0.182,0.688,0.0835,-0.602,-0.384 (inactive)
CC(C)=CCCC(C)=CCON=C1[C@H]2CCn3c(=O)n(Cc4cc5c(cc4Cl)OCO5)c(=O)n3[C@H]2[C@H](O)[C@@H]2O[C@H]12,-0.0415,-0.116 (inactive),0.204,-0.131,-0.158,-0.605,0.0561,-0.218,1.08,0.598,0.321,0.349,0.138,0.544,0.908,0.367,-0.939,0.889,-0.0863,0.196 (inactive)
C[C@@H]1C=CCC(=O)OC[C@H](C)C(=O)N[C@@H](C)C(=O)OC1,-0.171,0.215 (inactive),-0.0647,-0.144,-0.385,-0.466,0.369,0.175,0.71,0.155,-0.181,-0.479,1.32,-0.096,0.302,1.09,-0.944,0.921,-0.323,1.04 (inactive)
CN1C(=O)C2C=CC(C(O)c3ccc(I)cc3)N(NC(=O)OC(C)(C)C)C2C1=O (stereo not given),0.825,-0.252 (inactive),0.435,0.17,0.719,2.18,0.555,1.31,-0.294,0.898,0.131,1.25,0.739,0.974,0.669,-0.0956,-0.317,-0.119,0.743,0.607 (inactive)
C[C@H](c1ccccc1)N1C(=O)[C@H]2[C@H]3[C@H](O)[C@H](O)CC(=O)[C@@H]3CC[C@H]2C1=O,0.493,0.17 (inactive),0.148,-0.114,0.496,0.13,0.876,-0.0681,0.604,0.162,0.62,-0.0909,0.0546,0.436,0.469,0.51,0.47,0.515,0.286,0.569 (inactive)
Cc1cc2c(c(=O)o1)[C@H](O)[C@H]1O[C@H]1C2=O,-1.02,-0.18 (inactive),0.255,-0.0076,0.0024,-0.682,-0.106,-0.333,0.26,-0.0383,-0.633,-1.07,-0.21,-0.236,0.429,0.126,-1.23,-0.32,-0.137,-0.0074 (inactive)
CCOC(=O)[C@H](Cc1ccccc1)NC(=O)CCC1CC(OC(=O)NCc2ccc3c(c2)OCO3)CC2(CCCC(COC(=O)NCC(c3ccccc3)c3ccccc3)O2)O1 (stereo not given in full),0.48,-0.718 (inactive),0.17,-0.11,0.28,0.86,0.0713,1.32,0.226,0.329,0.98,1.2,0.231,0.0058,0.83,0.555,0.803,0.579,0.477,0.635 (inactive)
